Source: the supplement of paper PMC13380429
Unmarked numbers belong to inactive results.

Tested on: Vero E6 infected with SARS-CoV-2
Experiment: inhibition of SARS-CoV-2 cytopathic effect; higher = more antiviral protection, active = above 15
Conditions: 48 h

SMILES | inhibition of SARS-CoV-2 cytopathic effect (1 nM) [%] | inhibition of SARS-CoV-2 cytopathic effect (8.33 nM) [%] | inhibition of SARS-CoV-2 cytopathic effect (100 nM) [%] | inhibition of SARS-CoV-2 cytopathic effect (833.33 nM) [%] | inhibition of SARS-CoV-2 cytopathic effect (10000 nM)
Cc1nc2ccc(Oc3ccc(F)cc3)cc2c(=O)n1C[C@H]1CCCN(C(C)C)C1 | 0.11 | 0.49 | 1.67 | 0.07 | -5.71%
O=C(c1cc(S(=O)(=O)Nc2ccccc2F)c(F)cc1Cl)N1CCN2CCC[C@@H]2C1 | 1.66 | 2.06 | 1.64 | 8.06 | -1.59%
C/C(=N\NC(=S)N1CCC1)c1ccccn1 | 0.2 | 0.91 | 2.65 | -1.1 | 20.1% (active)
N=C(NCCC[C@H](N)C(=O)O)N[N+](=O)[O-] [NG-nitro-arginine] | 4.03 | -0.95 | -0.93 | 0.27 | -0.46%
c1ccc2c(Cc3c[nH]c4ccccc34)c[nH]c2c1 [3,3'-diindolylmethane] | 0.74 | 0.3 | 4.3 | 4.76 | 3.8%
CNC(=O)c1ccc(C)c(-n2c(C)cc(OCc3ccc(F)cc3F)c(Br)c2=O)c1 | -1.52 | -2.37 | -3.51 | -2.74 | -7.45%
O=C(/C=C\n1cnc(-c2cc(C(F)(F)F)cc(C(F)(F)F)c2)n1)N1CC(F)(F)C1 | 2.37 | -1.09 | -2.84 | -7.74 | -16.6%
CCCCC/C=C\C=C\CCCCCCCCC(=O)O [trans-10,cis-12-conjugated-linoleic-acid] | -0.53 | -2.2 | -2.88 | -2.64 | 7.84%
CNS(=O)(=O)CCc1ccc2[nH]cc(C3CCN(C)CC3)c2c1 [naratriptan] | -2.05 | 0.47 | 2.08 | -3.05 | -1.76%
Nc1nc2c(ncn2COC(CO)CO)c(=O)[nH]1 [ganciclovir] | 0.29 | 0.09 | 2.75 | -1.42 | -1.71%
COc1cccc2c1C(=O)c1c(O)c3c(c(O)c1C2=O)C[C@@](O)(/C(CO)=N/NC(=O)CCCCCN1C(=O)C=CC1=O)C[C@@H]3O[C@H]1C[C@H](N)[C@H](O)[C@H](C)O1 [aldoxorubicin] | -2.6 | -0.32 | 0.6 | 4.67 | -1.37%
CC(OC(=O)NCC1(CC(=O)O)CCCCC1)OC(=O)C(C)C (stereo not given) [gabapentin-enacarbil] | -7.45 | -8.92 | -4.27 | -4.9 | -8.44%
C[C@@H](Oc1ccc2[nH]nc(/C=C/c3cnn(CCO)c3)c2c1)c1c(Cl)cncc1Cl | -0.14 | -0.97 | -1.04 | -13.8 | -14.7%
Cc1nn(-c2ccccc2)c(C)c1/C=N/N1CCN(Cc2ccccc2)CC1 | -4.74 | 0.23 | -0.84 | -0.98 | -0.87%
Nc1ccc(O)c(C(=O)O)c1 [mesalazine] | 1.06 | -2.08 | 1.03 | -1.05 | -2.08%
NC1CCN(c2cccc(Cl)n2)CC1 | 0.72 | -1.55 | -4.6 | -0.29 | -3.39%
C[C@H](Nc1cc(-c2cnn(C)c2)cc(Nc2cnccn2)n1)c1ccc(F)cc1 | 1.93 | 1.68 | 2.86 | -4.39 | -8.8%
CC[N+](CC)(CCNC(=O)C(=O)NCC[N+](CC)(CC)Cc1ccccc1Cl)Cc1ccccc1Cl [ambenonium] | 0.39 | -2.16 | -1.45 | 0.75 | 0.34%
CC(=O)c1ccc2c(c1)N(CCCN1CCN(CCO)CC1)c1ccccc1S2 [acetophenazine] | 1.65 | 1.77 | 2.3 | 2.47 | 2.15%
CCCNC(C)C(=O)Nc1ccccc1C (stereo not given) [prilocaine] | 3.07 | -1.58 | -0.81 | 2.12 | 2%

SMILES | inhibition of SARS-CoV-2 cytopathic effect (1 nM) [%] | inhibition of SARS-CoV-2 cytopathic effect (8.33 nM) [%] | inhibition of SARS-CoV-2 cytopathic effect (100 nM) [%] | inhibition of SARS-CoV-2 cytopathic effect (833.33 nM) [%] | inhibition of SARS-CoV-2 cytopathic effect (10000 nM)
Cc1ncc(C[n+]2csc(CCO)c2C)c(N)n1 [thiamine] | -3.81 | -0.57 | -1.61 | -1.44 | 0.13%
CN1CC(O)C2=C/C(=N/NC(N)=O)C(=O)C=C21 (stereo not given) [carbazochrome] | 2.27 | 3.04 | -0.28 | -1.11 | 0.54%
N[C@@H](Cc1cc(CP(=O)(O)O)cc(-c2ccccc2Cl)c1)C(=O)O | 8.76 | 0.31 | 1.79 | 1.85 | 1.74%
CN[C@@H]1[C@@H](O)[C@@H](O[C@@H]2[C@@H](O)[C@H](O[C@H]3OC(CN)=CC[C@H]3N)[C@@H](N)C[C@H]2N)OC[C@]1(C)O [Sisomicin (sulfate)] | 0.02 | 0.45 | 0.885 | -0.63 | -0.58%
NC(Cc1ccc(I)cc1)C(=O)O (stereo in doubt) [4-iodo-L-phenylalanine] | 0.62 | -0.66 | 0.54 | 0.32 | -0.26%
CN(C)CCCN1c2ccccc2Sc2ccc(Cl)cc21 [chlorpromazine] | -0.39 | 2.71 | 1.5 | 2.32 | 7.04%
NC(=O)c1ncn([C@@H]2O[C@H](CO)[C@@H](O)[C@H]2O)c1N [acadesine] | 0.23 | 2.34 | 1.8 | 0.21 | -1.3%
O=c1oc2c(O)c(O)cc3c(=O)oc4c(O)c(O)cc1c4c23 [ellagic-acid] | 0.02 | 0.42 | 4.12 | 1.76 | -1.74%
CC(C)n1cnc2c(NCCc3ccc(O)cc3)nc(-c3csc4ccccc34)nc21 [stemregenin-1] | 1.26 | 0.69 | 1.35 | -0.07 | 18.1% (active)
CCn1c(=O)n(C2=C(CO)CN(CC3CCCCCCC3)CC2)c2ccccc21 [trap-101] | -2.39 | 1.16 | 1.23 | 1.48 | -3.08%
Cc1cn2nc([C@@H]3CCCCN3C(=O)c3cc(Cl)ccc3NS(C)(=O)=O)cc2nc1N1CC[C@H](N)C1 [presatovir] | 2.31 | 0.48 | -1.98 | -1.96 | -4.09%
CN1CCN(CCOc2cc(OC3CCOCC3)c3c(Nc4c(Cl)ccc5c4OCO5)ncnc3c2)CC1 [saracatinib] | 0.37 | -0.91 | 0.04 | -7 | -12.3%
C=C1/C(=C\C=C2/CCC[C@]3(C)[C@@H]([C@H](C)/C=C/[C@H](C)C(C)(C)O)CC[C@@H]23)C[C@@H](O)C[C@@H]1O [ercalcitriol] | -1.77 | 0.83 | -0.6 | 2.88 | 3.34%
CC(C)OC(=O)CNC(=O)[C@H](CS)NC(=O)CC[C@H](N)C(=O)O [glutathione-monoisopropyl-ester] | -0.48 | 2.43 | -0.65 | 0.55 | 2.32%
Cn1cc(/C=C2\C(=O)Nc3cccnc32)c2ccccc21 | -2.16 | -2.36 | 2.94 | 0.64 | 4.71%
O=S(=O)(N[C@H]1CC[C@@](c2cc(F)ccc2F)(S(=O)(=O)c2ccc(Cl)cc2)CC1)C(F)(F)F | 2.61 | 4.08 | -0.09 | -2.63 | -2.01%
CC(=O)N1CCN(C)CC1 [1-acetyl-4-methylpiperazine] | 4.74 | 3.75 | 3.95 | 4.36 | -0.21%
CC1=C(/C=C/C(C)=C/C=C/C(C)=C/C(=O)O)C(C)(C)CCC1 [tretinoin] | 1 | -1.08 | -0.09 | 2.67 | 7.6%
Nc1ncnc2c1ncn2[C@@H]1O[C@H](COP(=O)(O)OP(=O)(O)OP(=O)(O)O)[C@@H](O)[C@H]1O | -0.89 | -1.33 | -0.6 | 2.57 | 2.48%
